From PubChem BioAssay AID743433 (Vanderbilt Specialized Chemistry Center, 2014)

Molecular target: Metabotropic glutamate receptor 2 (Homo sapiens) (UniProt Q14416)
Test: mGlu2 agonist response modulation at 10 µM, profiling panel, selectivity assay for mGlu8/mGlu7 PAM project, cell-based, GIRK thallium flux, agonist curve fold shift (AID 743433)
Settings: mGlu2/GIRK cells, agonist CRC shift, agonist EC50 fold shift

Chain of Metabotropic glutamate receptor 2 (Homo sapiens) (Q14416 whole entry, looked up): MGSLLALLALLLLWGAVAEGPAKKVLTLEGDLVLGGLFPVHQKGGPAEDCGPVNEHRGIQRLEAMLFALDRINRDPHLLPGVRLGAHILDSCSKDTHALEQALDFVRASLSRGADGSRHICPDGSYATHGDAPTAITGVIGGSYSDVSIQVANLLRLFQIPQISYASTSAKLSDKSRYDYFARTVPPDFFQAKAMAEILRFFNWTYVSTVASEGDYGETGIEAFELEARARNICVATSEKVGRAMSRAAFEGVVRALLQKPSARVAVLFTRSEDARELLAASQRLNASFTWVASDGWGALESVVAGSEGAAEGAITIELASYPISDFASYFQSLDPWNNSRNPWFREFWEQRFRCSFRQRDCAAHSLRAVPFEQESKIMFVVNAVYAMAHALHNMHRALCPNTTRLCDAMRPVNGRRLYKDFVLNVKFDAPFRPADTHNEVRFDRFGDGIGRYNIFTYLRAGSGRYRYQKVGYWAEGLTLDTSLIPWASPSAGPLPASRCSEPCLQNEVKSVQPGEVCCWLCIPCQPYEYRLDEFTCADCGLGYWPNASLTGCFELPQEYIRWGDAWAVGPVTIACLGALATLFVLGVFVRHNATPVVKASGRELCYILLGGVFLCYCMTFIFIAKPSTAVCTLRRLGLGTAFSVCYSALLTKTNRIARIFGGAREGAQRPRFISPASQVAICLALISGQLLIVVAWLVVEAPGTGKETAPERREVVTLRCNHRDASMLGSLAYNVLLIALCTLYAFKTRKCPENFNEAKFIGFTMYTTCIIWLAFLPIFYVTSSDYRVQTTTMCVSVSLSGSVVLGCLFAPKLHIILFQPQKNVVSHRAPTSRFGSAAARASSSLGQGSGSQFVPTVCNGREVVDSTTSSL

SMILES: COC(=O)c1ccc(-n2c(C)cc(C(=O)CSc3ccc(NC(C)=O)cc3)c2C)cc1
- fold shift: 1
